An excerpt weighted towards active compounds, which were near 4.4% of everything screened.
tim10-1 inh: tim10-1 yeast growth inhibition; inhibition, % at 20 µM; AID 463190; actives 2.2% (n = 330,000); S. cerevisiae tim10-1 ts strain growth, BacTiter-Glo, 24 h;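 active = inhibition of at least 40%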;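 also: mutant grown at 25 °C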
PfHsp90 yeast 2: reduces growth (ATP signal) of yeast expressing P. falciparum Hsp90. S. cerevisiae expressing PfHsp90, BacTiter-Glo ATP, 48 h; yeast lacking PDR1 and PDR3 efflux regulators. inhibition, % at 9.4 µM. actives 0.32% (n = 310,000);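 active = every replicate shows inhibition above about 80%, whatever the replicate mean, limit read from the data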
tim23-1 inh: inhibits growth of tim23-1 mutant yeast | inhibition, % at 20 µM | actives 1.3% (n = 330,000) | AID 463212 | S. cerevisiae tim23-1 growth, BacTiter-Glo luminescence, 24 h;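 active = growth inhibition of the mutant yeast at or above 50%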;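 also: temperature-sensitive mutant grown at 25 °C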
TIM10 inh: growth inhibitors of TIM10 yeast strain; S. cerevisiae TIM10 strain growth, BacTiter-Glo luminescence, 24 h; inhibition, % at 10 µM; actives 1.4% (n = 330,000); AID 463195;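 active = inhibition of 40% or more at the single tested concentration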;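 also: wild-type TIM10 isogenic control strain grown at permissive 25 °C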
Mot1-301 SUMO: inhibitors of SUMOylation pathway: yeast Mot1-301 growth rescue; S. cerevisiae Mot1-301 growth rescue, ATP luminescence, 38.5C; percent above DMSO median, 100 means doubled; growth rescue, % at 18.8 µM; actives 1% (n = 320,000); AID 2716;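 active = every valid replicate shows activation above 250% relative to neutral control wells; inactive = the rest, any valid replicate at or below 250%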
tim10-1 conf: confirmation of tim10-1 mutant yeast growth inhibitors | shares compounds with tim10-1 inh | S. cerevisiae tim10-1 ts strain growth, BacTiter-Glo, 24 h | inhibition, % at 20 µM | actives 56% (n = 7,400) | AID 463213;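 active = inhibition of yeast growth at or above a set limit in either of two repeat tests at 20 µM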;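 also: tim10-1 mutant grown at permissive 25 °C to find synthetic lethal compounds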
Of the large screens only hits and unclear results are named; the others gave an inactive call (follow-up assays come after a bar, where shown).

CC(=O)c1ccc(S(=O)(=O)Nc2cccc(-c3ccc4nncn4n3)c2)cc1	none (no result: PfHsp90 yeast 2)
Cc1csc(NC(=O)C(C)Oc2ccc(Cl)cc2C)n1 (centres undefined)	none
CC(C)(C)S(=O)(=O)N1Cc2ccc(CO)cc2[C@H]1CCO	none (no result: tim10-1 inh, tim23-1 inh, TIM10 inh, Mot1-301 SUMO)
Cc1cc(C)c(COc2ccc(/C=N/n3c(C)n[nH]c3=S)cc2)c(C)c1	tim10-1 inh 41 | tim10-1 conf inactive
O=C(NNC(=O)c1ccccc1Br)c1cnccn1	none
O=C(C1CC1)N1CCc2cc(S(=O)(=O)NCC3COc4ccccc4O3)ccc21 (centres undefined)	tim10-1 inh 46 | tim10-1 conf inactive
Cc1ccccc1C(=O)O/N=C(\N)c1ccc([N+](=O)[O-])cc1	tim10-1 inh 53.0 | tim10-1 conf 61.9
O=C(Nc1ccc(Cl)cc1)c1cc(Br)ccc1OCC(=O)N1CCOCC1	none
Cc1cc(=O)oc2cc(NC(=O)c3ccccc3OC(F)F)ccc12	none
CCCCn1c(N)c(N(CCOC)C(=O)CCS(=O)(=O)c2ccc(Cl)cc2)c(=O)[nH]c1=O	none (no result: PfHsp90 yeast 2)
Cc1cc(C)c2sc(NC(=O)c3ccc([N+](=O)[O-])o3)nc2c1	tim10-1 inh 56.5 | tim10-1 conf 54.5
C=C(C)CNC(=S)N=Nc1c(O)[nH]c2ccc([N+](=O)[O-])cc12	tim10-1 inh 41.6 | tim10-1 conf inactive
CCc1ccc(/C=C/C(=O)c2c(C)cc(C)[nH]c2=O)cc1	tim10-1 inh 44.5 (no result: PfHsp90 yeast 2) | tim10-1 conf 37.7
CCc1ccc(CNC(=O)c2ccc(NC(=O)C3=CSCCO3)cc2)cc1	tim10-1 inh 44 | tim10-1 conf inactive
Cc1c(C(=O)NC2CC2)oc2ccc(S(=O)(=O)N3CCCCCC3)cc12	tim10-1 inh 49 (no result: PfHsp90 yeast 2) | tim10-1 conf 38
COc1cc(-c2nc(C(=O)NCC3CCCO3)cc3c2[nH]c2ccccc23)cc(OC)c1OC (centres undefined)	tim10-1 inh 42 (no result: PfHsp90 yeast 2) | tim10-1 conf inactive
CCCCC1C2=C(CC(C)(C)CC2=O)OC2=C1C(=O)CC(C)(C)C2	tim10-1 inh 44.0 | tim10-1 conf 37.9
COCCCNC(=S)N1CCN(c2nc(-c3ccc(F)cc3)cs2)CC1	tim10-1 inh 43.9 | tim10-1 conf 32.7
CN1C(=S)SC(C)(C)C1(C)NO (centres undefined)	tim10-1 inh 71.2 | tim10-1 conf inactive
Cc1ccc(SSc2cc(C)ccc2N)c(N)c1	none
COc1ccccc1C(=O)Nc1nc2cc3c(cc2s1)OCCO3	tim10-1 inh 43.3 | tim10-1 conf inactive
CCOC(=O)C1CCCN(C(=O)Cn2sc3nc(C)cc(C)c3c2=O)C1 (centres undefined)	tim10-1 inh 41 | tim10-1 conf inactive
O=C(c1ccc2nc(-c3ccco3)c(-c3ccco3)nc2c1)N1CCN(c2ccccc2)CC1	tim10-1 inh 42 (no result: Mot1-301 SUMO) | tim10-1 conf 33
CCOc1ccc(N2CC(C(=O)N3CCN(C(=O)c4ccco4)CC3)CC2=O)cc1 (centres undefined)	none
CCCCCCC(=O)OCC(=O)c1ccc2c(c1)NC(=O)CO2	tim10-1 inh 40 (no result: Mot1-301 SUMO) | tim10-1 conf inactive
CC(C)c1ccc(C2c3[nH]c4ccccc4c3C[C@H]3C(=O)N(c4ccccc4C(=O)N4CCC[C@H]4C(=O)O)C(=O)N23)cc1 (some centres undefined)	none
COc1ccc(S(=O)(=O)N2CCOCC2)cc1NC(=O)c1c(-c2ccccc2)noc1C	none (no result: PfHsp90 yeast 2, Mot1-301 SUMO)
N#Cc1nc(-c2ccccc2F)oc1NCc1cccc2c1OCO2	tim10-1 inh 51.8 | tim10-1 conf inactive
Cc1ccn2c(NC(C)(C)C)c(-c3cccs3)nc2c1	tim10-1 inh 44.3 | tim10-1 conf inactive
S=c1[nH]nc(-c2ccco2)n1/N=C/C=C/c1ccccc1	tim10-1 inh 40.6 (no result: Mot1-301 SUMO) | tim10-1 conf 30.5
CC(C)Cn1c(N)c(C(=O)CSc2n[nH]c(N)n2)c(=O)n(C)c1=O	none
C=C1CCN([C@H](C(=O)OCc2cccc(C)c2)C(C)C)S(=O)(=O)c2ccccc21	tim10-1 inh 44 | tim10-1 conf inactive
O=C1CC(c2ccccc2Cl)c2c(sc3c(=O)[nH]c(CCl)nc23)N1 (centres undefined)	none (no result: PfHsp90 yeast 2)
CC(=O)N/C(=N/c1nc(C)cc(C)n1)Nc1ccc(C)cc1C	none
S=c1[nH]nc(-c2ccco2)n1/N=C/c1ccc(Cl)cc1Cl	none
CC(=O)Nc1ccc(N2S(=O)(=O)c3ccccc3S2(=O)=O)cc1	tim10-1 inh 41 | tim10-1 conf inactive
CCCN(CCC)CCCNC(=O)c1cn(-c2ccc(OC)cc2)c(=O)c2ccccc12	none
